Screening results: PubChem BioAssay, The Scripps Research Institute Molecular Screening Center
MITF primary = blocks human microphthalmia-associated transcription factor | O75030 | AlphaScreen MITF homodimerization, bead proximity signal | inhibition, % at 2.6 µM | actives 0.91% (n = 650,000) | AID 1259374; in the data active = inhibition above about 50%
GPR151 ag = activators of human GPR151 | Q8TDV0 | PathHunter beta-arrestin GPR151 cells, luminescence | activation, % at 11.2 µM | actives 1% (n = 650,000); in the data active = activation above about 4.9%
Target sequence (Q8TDV0 whole entry, looked up): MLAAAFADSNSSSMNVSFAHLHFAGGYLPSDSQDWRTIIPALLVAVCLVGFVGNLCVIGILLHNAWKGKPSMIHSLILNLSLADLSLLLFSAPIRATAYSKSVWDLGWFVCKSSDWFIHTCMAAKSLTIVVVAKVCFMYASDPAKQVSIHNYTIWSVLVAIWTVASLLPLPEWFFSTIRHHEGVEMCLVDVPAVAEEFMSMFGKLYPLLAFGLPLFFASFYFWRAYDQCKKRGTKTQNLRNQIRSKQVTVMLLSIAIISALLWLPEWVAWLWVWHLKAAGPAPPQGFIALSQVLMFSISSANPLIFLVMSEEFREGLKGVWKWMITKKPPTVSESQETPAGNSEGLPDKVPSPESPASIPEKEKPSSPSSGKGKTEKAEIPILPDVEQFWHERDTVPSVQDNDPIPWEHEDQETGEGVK
TEAD-YAP block = TEAD-YAP interaction inhibition; inhibition, % at 9.12 µM; HEK-TIYL cells, TEAD-Gal4/YAP UAS-luciferase luminescence; actives 1.4% (n = 640,000); in the data active = inhibition above about 32%
FBW7 act = human FBW7 E3 ligase activation, primary screen. Q969H0. AlphaScreen FBW7–phospho-cyclin E peptide binding, activator screen. normalized activity (activation), % at 26.1 µM. actives 0.13% (n = 650,000). AID 1259310; in the data active = normalized activity above about 1.9%;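 also: purified mutant Fbw7 with reduced substrate affinity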
GPR151 conf act = confirmation of human GPR151 activators. shares compounds with GPR151 ag. activation, % at 11.2 µM. 6,700 tested, under 10 active. GPR151 PathHunter beta-arrestin cells, luminescence, 90 min; % of EA-reagent control over plate median. AID 1508609;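 active = mean percent activation across replicates above the confirmation screen cutoff of 4.91%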
GPR119 counter = GPR119 activation, counter-screen for GPR151 activators. shares compounds with GPR151 ag. GPR119 PathHunter beta-arrestin cells, luminescence, 90 min; 0 = compound-well median, 100 = enzyme-acceptor control. activation, % at 11.2 µM. actives 0.3% (n = 6,700). AID 1508611;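 active = mean percent activation in the counterscreen above 29.09%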;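 also: counterscreen on off-target GPR119 to flag nonselective hits from the GPR151 activator screen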
Large screens that a line does not name were inactive (follow-up assays come after a bar, where shown); ! = repeats disagree. Only some compounds are listed: those with a hit (about 3.5% of all), similar ones and a draw of the others.

Cc1nc(-c2ccc(S(=O)(=O)N3CCOCC3)cc2)cs1	GPR151 ag 8.6 | GPR151 conf act inactive | GPR119 counter inactive
CC(C)(C)c1ccc(C(=O)NC(=S)Nc2cc(-c3nc4ncccc4o3)ccc2Cl)cc1	GPR151 ag 5.1 | GPR151 conf act inactive | GPR119 counter inactive
COC(=O)c1ccccc1S(=O)(=O)C1CCN(C(=O)Nc2ccc(F)cc2F)CC1	GPR151 ag 5.0 | GPR151 conf act inactive | GPR119 counter inactive
CCC(C)OC(=O)C1=C(C)NC2=C(C(=O)CC(c3ccc(OC)cc3)C2)C1c1cc(OC)c(OC)cc1Br (stereo not drawn)	GPR151 ag 7.5 | GPR151 conf act inactive | GPR119 counter inactive
O=C1CCC(C(=O)Nc2cc(F)cc(F)c2)=NN1	GPR151 ag 6.4 | GPR151 conf act inactive | GPR119 counter inactive
CSCC(=O)NCC1Cc2cc(F)cc(-c3ccc(C(C)=O)s3)c2O1 (stereo not drawn)	none
CC(C)CC1(C)NC(=O)N(Cc2nnc(-c3ccccc3Br)o2)C1=O (stereo not drawn)	GPR151 ag 7.0 | GPR151 conf act inactive | GPR119 counter inactive
CCOC(=O)C1CCN(C(=O)/C=C/c2ccc([N+](=O)[O-])cc2)CC1	none
CCOc1ccc(C2=NN3C(C2)c2cccc(OC)c2OC3c2ccc(F)c(F)c2)cc1 (stereo not drawn)	none
COc1cc(Nc2nc(Nc3ncccn3)nc3c2ncn3-c2ccsc2)cc(OC)c1OC	none
CCCCOc1nc2ccccc2nc1C(C#N)C(=O)OCC (stereo not drawn)	GPR151 ag 5.3 | GPR151 conf act inactive | GPR119 counter inactive
Cc1nc2ccc(Br)cc2c(Cl)c1CCC(=O)O	GPR151 ag 8.9 | GPR151 conf act inactive | GPR119 counter inactive
COc1ccc(OC)c(NC(=O)c2ccccc2C(F)(F)F)c1	GPR151 ag 6.6 | GPR151 conf act inactive | GPR119 counter inactive
O=S(=O)(Nc1ccc(-c2nc3ccccc3[nH]2)cc1)c1ccc(-n2cccn2)cc1	GPR151 ag 5.8 | GPR151 conf act inactive | GPR119 counter inactive
COc1cccc2sc(=NC(=O)c3cccc(C)c3)n(C)c12	none
O=S(CCSc1nnnn1-c1ccccc1)c1ccccc1 (stereo not drawn)	none
CN1CCN(C(=O)c2ccc(-c3nc(N)c4ncn(-c5ccccc5)c4n3)cc2)CC1	none
CCN(C(=O)CN1C(=S)NC(C)(C)CC1C)c1ccccc1 (stereo not drawn)	none
CS(=O)(=O)c1cnc2ncnn2c1C1CCN(C(=O)C2CCCO2)CC1 (stereo not drawn)	none
COC(=O)c1ccc(NC(=S)NCCO)cc1	GPR151 ag 6.3 | GPR151 conf act inactive | GPR119 counter inactive
O=C(CSc1nnc(NC(=O)Cc2ccc(F)cc2)s1)NCC1CCCO1 (stereo not drawn)	GPR151 ag 5.0 | GPR151 conf act inactive | GPR119 counter inactive
CCC(C)c1ccccc1NC(=S)NC(C)=O (stereo not drawn)	GPR151 ag 31 | GPR151 conf act inactive | GPR119 counter inactive
O=C(CSc1nc2c(sc(=S)n2-c2ccccc2)c(=O)n1-c1ccccc1)NC1CCCCC1	none
Cc1oc(-c2cccs2)nc1CSCC(=O)N1CCCC1	none
CCOc1nn(CC)cc1-c1nnc(SCC(=O)N2CCC(C)CC2)n1CC	none
O=C(Nc1ccc(F)cc1)N1CCN(Cc2nc3ccccc3n2Cc2ccccc2)CC1	none
CC(=O)N1CCc2cc(C(=O)CN3CC(C)CC(C)C3)ccc21 (stereo not drawn)	GPR151 ag 6.2 | GPR151 conf act inactive | GPR119 counter inactive
CCCNC(=O)Cn1cnc2sc(C(=O)NCCN3CCOCC3)c(C)c2c1=O	none
O=c1ccn([C@@H]2O[C@H](COP(=O)(O)OP(=O)(O)O)[C@@H](O)[C@H]2O)c(=O)[nH]1	GPR151 ag 5.1 | GPR151 conf act inactive | GPR119 counter inactive
O=C(c1ccc(Cl)cc1)c1cc(NC(=O)c2cc(Br)cc(Br)c2O)ccc1Cl	GPR151 ag 8.2 | GPR151 conf act inactive | GPR119 counter inactive
O=C(CSCc1ccc(Cl)cc1)NCCSCc1ccco1	GPR151 ag 7.8 | GPR151 conf act inactive | GPR119 counter inactive
Cc1ccoc1C(=O)NCCNC(=O)c1occc1C	none
Cc1cnc(-c2c(C)nn(C)c2C)nc1NCCc1ccc(O)cc1	GPR151 ag 5.7 | GPR151 conf act inactive | GPR119 counter inactive
CCOP(=O)(OCC)c1nc(-c2cccc([N+](=O)[O-])c2)oc1N1CCCCC1	GPR151 ag 10.9 | GPR151 conf act inactive | GPR119 counter inactive
COc1ccc(Cc2nnc(N/N=C/c3cccc([N+](=O)[O-])c3)[nH]c2=O)cc1OC	none
CCOC(=O)c1nnn(CC(=O)NC(=O)Nc2cccc(CC)c2)c1C(=O)OCC	GPR151 ag 5.7 | GPR151 conf act inactive | GPR119 counter inactive
O=C(N/C(C(=O)N1CCOCC1)=C(\Sc1ccccn1)c1ccccc1)c1ccccc1	none
CC1(C)CC(=O)C(C(C2=C(O)CC(C)(C)CC2=O)c2ccccc2O)C(=O)C1 (stereo not drawn)	none
CCN(CCCNC(=O)c1ccc2c(=O)n(Cc3ccc(Cl)cc3)c(=S)[nH]c2c1)c1cccc(C)c1	none
Cc1nc(N2CCCCC2)c2c(C)c(C(=O)N3CCN(c4ccccc4)CC3)sc2n1	GPR151 ag 5.3 | GPR151 conf act inactive | GPR119 counter inactive
C=CCOc1c(/C=C2/SC(=S)N(CCC(=O)O)C2=O)cccc1OC	none
COc1ccc(N2C(=O)CC(N(Cc3ccc4c(c3)OCO4)C(=O)c3cccc(F)c3)C2=O)cc1 (stereo not drawn)	none
C/C(=N/NC(=O)c1ccccn1)c1cccc([N+](=O)[O-])c1	none
CC(C)CC1=NN2C(=N)/C(=C/c3ccc(OCc4ccccc4F)cc3)C(=O)N=C2S1	none
Cc1c(C(=O)Nc2c(F)cc(F)cc2Br)sc2ncn(CC(=O)N3CCCC3)c(=O)c12	none
CCCCCCn1c(N2CC(C)CC(C)C2)nc2c1c(=O)[nH]c(=O)n2C (stereo not drawn)	GPR151 ag 5.8 | GPR151 conf act inactive | GPR119 counter inactive
CCC(=O)Nc1nc2c(s1)C(=O)CC(C(=O)N1CCN(c3ccc(F)cc3)CC1)C2 (stereo not drawn)	none
Cc1cccc(C(=O)Oc2coc(CSc3ncccn3)cc2=O)c1	none
N#CCCN(Cc1cccnc1)C(=S)NC(=O)c1cccs1	GPR151 ag 5.6 | GPR151 conf act inactive | GPR119 counter inactive
C/C(CC(=O)Nc1ccc2c(c1)OCCO2)=N\NC(=O)C(c1ccccc1)c1ccccc1	GPR151 ag 5.1 | GPR151 conf act inactive | GPR119 counter inactive
COc1ccc(OC)c(C(=O)COC(=O)c2cc(C)oc2C)c1	GPR151 ag 12.8 | GPR151 conf act inactive | GPR119 counter inactive
COc1ccc(CCN(C)CCCC(C#N)(c2cc(OC)c(OC)c(OC)c2)C(C)C)cc1OC (stereo not drawn)	GPR151 ag 5.6 | GPR151 conf act inactive | GPR119 counter inactive
O=C(Nc1ccc(F)cc1)Nc1nnc(SCc2ccccc2)s1	GPR151 ag 5.0 | GPR151 conf act inactive | GPR119 counter inactive
Cc1c(Cl)cccc1NC(=O)C1C(c2ccccc2)=C1c1ccccc1	none
Cc1cc(C(=O)Nc2ccc(F)cc2F)no1	GPR151 ag 6.5 | GPR151 conf act inactive | GPR119 counter inactive
COc1cc2c(cc1NC(=O)C/C(C)=N/NC=O)oc1ccccc12	GPR151 ag 13 | GPR151 conf act inactive | GPR119 counter inactive
